Source: PubChem BioAssay (NCATS)
Inconclusive results are not listed. A call without a number means that no potency is given here. Unmarked numbers belong to inactive results. Activity calls are given as the source filed them. The call rests on the fitted dose curve; in most records, active means well fitted curve in the direction sought with a large enough effect; inconclusive means small, poorly fitted or top-dose-only effect, or another doubt; inactive means no such curve, though single readings can be large; an effect the other way counts as inactive or inconclusive.

Legend:
[1] = target: Aldehyde dehydrogenase, mitochondrial (Homo sapiens) (UniProt P05091); experiment: qHTS for Inhibitors of the Aldehyde Dehydrogenase Family (ALDH2) Primary screen (AID 2061308); further: nearly all actives have a fitted effect of over 55% in size
[2] = target: Retinaldehyde dehydrogenase 3 (Homo sapiens) (UniProt P47895); experiment: qHTS for Inhibitors of the Aldehyde Dehydrogenase Family (ALDH1A3) Confirmatory screens (AID 2061311); further: potency means the concentration at half of the fitted maximal effect; nearly all actives have a fitted effect of over 60% in size
[3] = target: Retinaldehyde dehydrogenase 3 (Homo sapiens) (UniProt P47895); experiment: qHTS for Inhibitors of the Aldehyde Dehydrogenase Family (ALDH1A3) Primary screen (AID 2061315)
[4] = target: Aldehyde dehydrogenase 1A1 (Homo sapiens) (UniProt P00352); experiment: qHTS for Inhibitors of the Aldehyde Dehydrogenase Family (ALDH1A1) Confirmatory screens (AID 2061316); further: nearly all actives have a fitted effect of over 65% in size; further: potency means the concentration at half of the fitted maximal effect
[5] = target: Retinaldehyde dehydrogenase 3 (Homo sapiens) (UniProt P47895); experiment: qHTS for Inhibitors of the Aldehyde Dehydrogenase Family (ALDH1A3) Validation screen (AID 2061312); further: nearly all actives have a fitted effect of over 45% in size; further: potency means the concentration at half of the fitted maximal effect
[6] = BET inhibitor-based combinations targeting novel dependencies in MECOM-rearranged (r) AML: SET-2 cell line (AID 2202231); settings: SET-2 AML cells viability, CellTiter-Glo luminescence, 48 h; viability: stronger effect = lower value, series mostly up to about 46 µM; further: nearly all actives have a fitted effect of over 35% in size
In short: (§1)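 Each compound was tested at eleven concentrations on cells seeded at 500/well. After two days' incubation, ATP-based luminescence reported viability; responses relative to DMSO and blank wells yielded AUC and cell-line-centred Z-AUC.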

[7] = BET inhibitor-based combinations targeting novel dependencies in MECOM-rearranged (r) AML: OCI-AML3 cell line (AID 2202232); settings: Potency: OCI-AML3 viability; further: series mostly up to about 46 µM; nearly all actives have a fitted effect of over 35% in size
In short: as §1

[8] = BET inhibitor-based combinations targeting novel dependencies in MECOM-rearranged (r) AML: MV-4-11 cell line (AID 2202233); further: nearly all actives have a fitted effect of over 45% in size
In short: (§2)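 First, 500 cells per well were seeded; next, drugs were pinned as 11-point doses; then plates sat 48 hr in the incubator; finally CellTiter-Glo was added and luminescence read, with AUC and Z-AUC computed.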

[9] = BET inhibitor-based combinations targeting novel dependencies in MECOM-rearranged (r) AML: HNT-34 cell line (AID 2202234); further: nearly all actives have a fitted effect of over 35% in size
In short: as §2

[10] = BET inhibitor-based combinations targeting novel dependencies in MECOM-rearranged (r) AML: UCSD-AML1 cell line (AID 2202235); further: series mostly up to about 46 µM; nearly all actives have a fitted effect of over 40% in size
In short: as §2

[11] = BET inhibitor-based combinations targeting novel dependencies in MECOM-rearranged (r) AML: AML-191 cell line (AID 2202236; further: nearly all actives have a fitted effect of over 35% in size)
In short: as §1

For `COc1cccc(CNc2ccc(S(=O)(=O)Nc3cccc4ccncc34)cc2)c1O`, the Potency [1] was “inactive”, the Potency [2] was 22.5 µM (active) and the Potency [3] was “inactive”. The Potency [4] was “inactive”.
In the case of `CCN(CC)CCN(Cc1ccc(-c2ccc(C(F)(F)F)cc2)cc1)C(=O)Cn1c(SCc2ccc(F)cc2)nc(=O)c2c1CCC2`, the Potency [1] is reported as “inactive”, the Potency [5] is reported as “inactive” and the Potency [3] is reported as “inactive”.
In the case of `O=C(NCCCN1CCNCC1)c1cccc(-c2cc(O)c3ncccc3c2)c1`, the Potency [1] is reported as “inactive”, the Potency [2] is reported as 10.1 µM (active) and the Potency [3] is reported as “inactive”. For the same compound, the Potency [4] was “inactive”.
With `CC(=O)OC1C(=O)C2(C)C(O)CC3OCC3(OC(C)=O)C2C(OC(=O)c2ccccc2)C2(O)CC(OC(=O)C(O)C(NC(=O)c3ccccc3)c3ccccc3)C(C)=C1C2(C)C` (stereo not drawn) the Potency [1] was “inactive”, the Potency [5] was “inactive” and the Potency [3] was “inactive”.
With `COCCOc1cnc2ccn([C@H](C)c3nnc4c(F)cc(-c5cnn(C)c5)cn34)c(=O)c2c1` the Potency [1] was “inactive”, the Potency [2] was 12.7 µM (active) and the Potency [3] was “inactive”. For the same compound, the Potency [4] was 25.2 µM (active), the viability [6] was 70.9% and the Potency [7] was “inactive”. The Potency [8] was “inactive”, the Potency [9] was “inactive” and the Potency [10] was “inactive”. For the same compound, the Potency [11] was “inactive”.
In the case of `Cc1ccc2nc(NC(=O)CSc3nc4c(c(=O)n3-c3ccc(F)cc3)SCC4)sc2c1`, the Potency [1] is reported as “inactive”, the Potency [5] is reported as “inactive” and the Potency [3] is reported as “inactive”.
With `CC(C)(C)c1ccc(CN2CCN(C(c3ccccc3)c3ccc(Cl)cc3)CC2)cc1` (stereo not drawn) the Potency [1] was “inactive”, the Potency [5] was 31.6 µM (active) and the Potency [3] was “inactive”.
In the case of `CCOC(=O)c1[nH]c2c(c1C)C(=O)CC(c1ccco1)C2` (stereo not drawn), the Potency [1] is reported as “inactive”, the Potency [2] is reported as 12.7 µM (active) and the Potency [3] is reported as “inactive”. The Potency [4] was 2.52 µM (active).
In the case of `O=C(c1ccc(Cl)c([N+](=O)[O-])c1)N1CCN(c2ccccc2F)CC1`, the Potency [1] is reported as “inactive”, the Potency [5] is reported as “inactive” and the Potency [3] is reported as “inactive”.
In the case of `CN(C)Cc1ccc(-c2cnn3c(-c4cccc(NC(=O)c5cccc(C(F)(F)F)c5)c4)ccnc23)cc1`, the Potency [1] is reported as “inactive”, the Potency [5] is reported as “inactive” and the Potency [3] is reported as “inactive”.
With `CC(=O)OCC(=O)[C@@]1(O)[C@H](C)C[C@H]2[C@@H]3CCC4=CC(=O)C=C[C@]4(C)[C@@]3(F)[C@@H](O)C[C@@]21C` the Potency [1] was “inactive”, the Potency [5] was “inactive” and the Potency [3] was “inactive”.
In the case of `COc1cc2nc(N3CCC(N4CCCCC4)CC3)nc(NC3CCCCCC3)c2cc1OC`, the Potency [1] is reported as “inactive”, the Potency [5] is reported as “inactive” and the Potency [3] is reported as “inactive”.
With `CC[C@H](C)[C@H]1O[C@]2(CC[C@@H]1C)C[C@@H]1C[C@@H](C/C=C(\C)[C@@H](O[C@H]3C[C@H](OC)[C@@H](O[C@H]4C[C@H](OC)[C@@H](O)[C@H](C)O4)[C@H](C)O3)[C@@H](C)/C=C/C=C3\CO[C@@H]4[C@H](O)C(C)=C[C@@H](C(=O)O1)[C@]34O)O2` the Potency [1] was “inactive”, the Potency [5] was “inactive” and the Potency [3] was “inactive”.
In the case of `OC(CNCCc1c[nH]c2ccccc12)Cn1c2ccccc2c2ccccc21` (stereo not drawn), the Potency [1] is reported as “inactive”, the Potency [5] is reported as “inactive” and the Potency [3] is reported as “inactive”.
In the case of `CC(=O)N1c2ccc(-c3ccc(C(=O)O)cc3)cc2C(Nc2ccc(Cl)cc2)CC1C` (stereo not drawn), the Potency [1] is reported as “inactive”, the Potency [5] is reported as “inactive” and the Potency [3] is reported as “inactive”.
For `C[C@@H](CN1CCC(n2c(=O)[nH]c3cc(Cl)ccc32)CC1)NC(=O)c1ccc2ccccc2c1`, the Potency [1] was “inactive”, the Potency [5] was “inactive” and the Potency [3] was “inactive”.
For `COc1cc(C(=O)O)ccc1NC(=O)C1NC(CC(C)(C)C)C(C#N)(c2ccc(Cl)cc2F)C1c1cccc(Cl)c1F` (stereo not drawn), the Potency [1] was “inactive”, the Potency [5] was “inactive” and the Potency [3] was “inactive”.
With `COc1c(Nc2ncc(Cl)c(N[C@H]3[C@@H](C(N)=O)[C@@H]4C=C[C@H]3C4)n2)ccc2c1CC[C@@H](N1CCOCC1)CC2` the Potency [1] was “inactive”, the Potency [5] was “inactive” and the Potency [3] was “inactive”.
In the case of `CC(=O)c1c(OCCN2CCCCC2)c(OCCC(C)c2ccc(F)cc2)c2oc(C)nc2c1C` (stereo not drawn), the Potency [1] is reported as “inactive”, the Potency [5] is reported as “inactive” and the Potency [3] is reported as “inactive”.
With `O=C(c1ccccc1)c1ccc2nc(NC(=O)c3csc(C4CCN(c5ncnc6ccsc56)CC4)n3)[nH]c2c1` the Potency [1] was “inactive”, the Potency [5] was “inactive” and the Potency [3] was “inactive”.
With `Cc1cn(C2C=CC(CO)O2)c(=O)[nH]c1=O` (stereo not drawn) the Potency [1] was “inactive”, the Potency [5] was “inactive” and the Potency [3] was “inactive”.
For `O=C(NC1(c2ccccc2)CC1)c1c(CN2CCC(N3CCCCC3)CC2)c(-c2cccc(C(F)(F)F)c2)nc2cc(Br)ccc12`, the Potency [1] was “inactive”, the Potency [5] was “inactive” and the Potency [3] was “inactive”.
In the case of `CCc1cnn2c(NCc3ccc[n+]([O-])c3)cc(N3CCCCC3CCO)nc12` (stereo not drawn), the Potency [1] is reported as “inactive”, the Potency [5] is reported as “inactive” and the Potency [3] is reported as “inactive”.
With `CC1CCN(C(c2ccc(F)cc2)c2ccc(C(C)C(=O)O)cc2-c2ccc(C(F)(F)F)cc2)CC1` (stereo not drawn) the Potency [1] was “inactive”, the Potency [5] was “inactive” and the Potency [3] was “inactive”.
With `COc1cc2ncnc(N3CCC(Oc4cnc5ccccc5n4)C3)c2cc1OC` (stereo not drawn) the Potency [1] was “inactive”, the Potency [5] was “inactive” and the Potency [3] was “inactive”.
For `CC(C)c1nc(CN(C)C(=O)N[C@H](C(=O)N[C@@H](Cc2ccccc2)C[C@H](O)[C@H](Cc2ccccc2)NC(=O)OCc2cncs2)C(C)C)cs1`, the Potency [1] was “inactive”, the Potency [5] was “inactive” and the Potency [3] was “inactive”.
